# Results published in ChEMBL document CHEMBL1961873, “Compounds: GSK PKIS; Assays: Nanosyn kinase panel” (2012).
# Tests used:
# [1] = target: Sphingosine kinase 1 (Homo sapiens) (UniProt Q9NYA1); settings: at 1 µM;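 note: mean SPHK1 inhibition value reported from the GSK PKIS kinase panel screen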
# [2] = target: T1, Sphingosine kinase 2 (Homo sapiens) (UniProt Q9NRA0); settings: at 0.1 µM
# T1 sequence (whole entry): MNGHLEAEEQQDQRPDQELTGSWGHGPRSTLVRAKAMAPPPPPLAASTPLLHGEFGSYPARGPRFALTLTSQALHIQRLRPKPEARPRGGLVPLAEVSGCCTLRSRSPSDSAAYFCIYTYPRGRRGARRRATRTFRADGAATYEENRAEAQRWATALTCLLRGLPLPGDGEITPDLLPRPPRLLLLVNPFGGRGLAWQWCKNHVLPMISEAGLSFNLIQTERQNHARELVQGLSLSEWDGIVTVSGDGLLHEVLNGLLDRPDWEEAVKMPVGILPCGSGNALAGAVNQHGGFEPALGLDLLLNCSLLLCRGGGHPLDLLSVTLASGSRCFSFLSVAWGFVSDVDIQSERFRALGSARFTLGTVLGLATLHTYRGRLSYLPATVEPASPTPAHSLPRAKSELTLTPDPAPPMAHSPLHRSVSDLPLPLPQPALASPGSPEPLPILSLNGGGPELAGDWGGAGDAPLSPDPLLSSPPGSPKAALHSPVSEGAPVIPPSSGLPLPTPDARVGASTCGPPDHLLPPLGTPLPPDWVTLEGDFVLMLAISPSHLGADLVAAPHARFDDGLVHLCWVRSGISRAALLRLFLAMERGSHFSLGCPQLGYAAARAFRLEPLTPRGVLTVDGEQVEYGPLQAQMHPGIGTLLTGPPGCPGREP
# [3] = target: T1, Sphingosine kinase 2 (Homo sapiens); settings: at 1 µM
# [4] = target: Casein kinase II subunit alpha (Homo sapiens) (UniProt P68400); settings: at 0.1 µM
# Sequence of Casein kinase II subunit alpha (Homo sapiens) (P68400 whole entry, looked up): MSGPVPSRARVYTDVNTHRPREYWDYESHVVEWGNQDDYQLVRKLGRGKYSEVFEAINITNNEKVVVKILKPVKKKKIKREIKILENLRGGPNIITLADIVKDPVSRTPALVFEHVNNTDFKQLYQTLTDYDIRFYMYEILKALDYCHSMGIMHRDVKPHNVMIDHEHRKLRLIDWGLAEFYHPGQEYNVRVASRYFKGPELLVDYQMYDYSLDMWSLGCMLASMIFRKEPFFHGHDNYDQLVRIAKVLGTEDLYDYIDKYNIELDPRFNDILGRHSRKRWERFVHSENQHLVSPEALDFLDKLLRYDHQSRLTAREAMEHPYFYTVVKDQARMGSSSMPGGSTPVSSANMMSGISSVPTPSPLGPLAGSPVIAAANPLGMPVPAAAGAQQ
# [5] = target: Casein kinase II subunit alpha (Homo sapiens) (UniProt P68400); settings: at 1 µM
# [6] = target: T2, Inhibitor of nuclear factor kappa-B kinase subunit alpha (Homo sapiens) (UniProt O15111); settings: at 0.1 µM
# T2 sequence (whole entry): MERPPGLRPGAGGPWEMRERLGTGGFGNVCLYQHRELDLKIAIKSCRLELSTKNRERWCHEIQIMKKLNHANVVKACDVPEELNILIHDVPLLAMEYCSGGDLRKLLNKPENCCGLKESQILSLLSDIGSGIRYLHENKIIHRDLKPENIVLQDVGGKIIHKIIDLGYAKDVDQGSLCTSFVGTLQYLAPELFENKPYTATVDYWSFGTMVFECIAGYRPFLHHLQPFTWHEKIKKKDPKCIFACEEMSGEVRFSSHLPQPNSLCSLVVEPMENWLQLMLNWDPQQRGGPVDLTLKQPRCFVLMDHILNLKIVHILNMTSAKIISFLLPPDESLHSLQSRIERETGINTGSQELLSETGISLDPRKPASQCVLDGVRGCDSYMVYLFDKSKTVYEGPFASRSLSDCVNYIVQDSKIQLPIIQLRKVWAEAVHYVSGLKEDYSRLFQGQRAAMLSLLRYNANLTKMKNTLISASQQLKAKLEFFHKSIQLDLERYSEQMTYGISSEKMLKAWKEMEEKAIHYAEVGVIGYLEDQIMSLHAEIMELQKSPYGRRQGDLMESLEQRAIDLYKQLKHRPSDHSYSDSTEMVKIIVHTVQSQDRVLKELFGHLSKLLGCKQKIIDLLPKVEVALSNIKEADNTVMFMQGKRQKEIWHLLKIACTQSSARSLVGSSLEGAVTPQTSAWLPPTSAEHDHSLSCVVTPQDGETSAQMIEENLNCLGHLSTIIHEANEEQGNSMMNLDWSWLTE
# [7] = target: T2, Inhibitor of nuclear factor kappa-B kinase subunit alpha (Homo sapiens); settings: at 1 µM
# [8] = target: T3, Inhibitor of nuclear factor kappa-B kinase subunit beta (Homo sapiens) (UniProt O14920); settings: at 0.1 µM
# T3 sequence (whole entry): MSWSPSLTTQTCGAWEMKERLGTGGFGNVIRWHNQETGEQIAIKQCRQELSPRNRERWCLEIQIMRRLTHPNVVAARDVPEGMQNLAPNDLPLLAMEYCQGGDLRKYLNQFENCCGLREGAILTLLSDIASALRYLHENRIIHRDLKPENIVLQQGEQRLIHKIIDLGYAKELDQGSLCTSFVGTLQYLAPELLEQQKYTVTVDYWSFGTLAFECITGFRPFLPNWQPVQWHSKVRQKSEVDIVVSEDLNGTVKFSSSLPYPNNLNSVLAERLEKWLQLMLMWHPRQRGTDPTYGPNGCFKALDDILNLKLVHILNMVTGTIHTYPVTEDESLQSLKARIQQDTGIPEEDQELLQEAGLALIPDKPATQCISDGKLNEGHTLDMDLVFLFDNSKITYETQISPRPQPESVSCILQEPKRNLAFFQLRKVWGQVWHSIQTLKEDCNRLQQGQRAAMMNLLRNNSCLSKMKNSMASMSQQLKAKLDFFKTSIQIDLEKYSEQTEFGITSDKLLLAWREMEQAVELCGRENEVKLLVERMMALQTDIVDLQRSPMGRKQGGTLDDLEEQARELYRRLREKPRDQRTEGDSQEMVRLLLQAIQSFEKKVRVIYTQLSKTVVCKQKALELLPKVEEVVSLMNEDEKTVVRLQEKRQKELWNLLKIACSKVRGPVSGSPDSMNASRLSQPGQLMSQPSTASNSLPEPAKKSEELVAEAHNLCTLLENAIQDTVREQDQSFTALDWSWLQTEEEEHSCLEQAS
# [9] = target: T3, Inhibitor of nuclear factor kappa-B kinase subunit beta (Homo sapiens); settings: at 1 µM
# [10] = target: T4, Inhibitor of nuclear factor kappa-B kinase subunit epsilon (Homo sapiens) (UniProt Q14164); settings: at 0.1 µM
# T4 sequence (whole entry): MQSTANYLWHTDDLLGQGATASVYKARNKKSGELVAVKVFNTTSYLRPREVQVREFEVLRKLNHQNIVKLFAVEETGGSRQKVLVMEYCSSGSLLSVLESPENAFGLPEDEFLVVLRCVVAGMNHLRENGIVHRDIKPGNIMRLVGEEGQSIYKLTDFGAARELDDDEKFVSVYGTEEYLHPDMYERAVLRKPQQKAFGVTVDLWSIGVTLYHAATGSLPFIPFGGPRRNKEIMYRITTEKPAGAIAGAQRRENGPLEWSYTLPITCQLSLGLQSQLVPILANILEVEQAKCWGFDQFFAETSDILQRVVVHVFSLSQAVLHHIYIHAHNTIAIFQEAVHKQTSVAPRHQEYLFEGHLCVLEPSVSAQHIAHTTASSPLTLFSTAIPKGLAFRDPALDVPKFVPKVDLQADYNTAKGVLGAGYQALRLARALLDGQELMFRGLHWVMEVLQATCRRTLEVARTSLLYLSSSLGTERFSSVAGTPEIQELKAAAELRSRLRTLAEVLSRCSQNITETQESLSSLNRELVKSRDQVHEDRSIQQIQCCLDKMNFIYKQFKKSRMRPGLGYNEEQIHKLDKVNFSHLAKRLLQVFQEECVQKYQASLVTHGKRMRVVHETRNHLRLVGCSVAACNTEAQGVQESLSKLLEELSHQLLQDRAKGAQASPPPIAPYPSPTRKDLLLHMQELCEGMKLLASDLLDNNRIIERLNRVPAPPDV
# [11] = target: T4, Inhibitor of nuclear factor kappa-B kinase subunit epsilon (Homo sapiens); settings: at 1 µM
# [12] = target: T5, Serine/threonine-protein kinase Nek1 (Homo sapiens) (UniProt Q96PY6); settings: at 0.1 µM
# T5 sequence (whole entry): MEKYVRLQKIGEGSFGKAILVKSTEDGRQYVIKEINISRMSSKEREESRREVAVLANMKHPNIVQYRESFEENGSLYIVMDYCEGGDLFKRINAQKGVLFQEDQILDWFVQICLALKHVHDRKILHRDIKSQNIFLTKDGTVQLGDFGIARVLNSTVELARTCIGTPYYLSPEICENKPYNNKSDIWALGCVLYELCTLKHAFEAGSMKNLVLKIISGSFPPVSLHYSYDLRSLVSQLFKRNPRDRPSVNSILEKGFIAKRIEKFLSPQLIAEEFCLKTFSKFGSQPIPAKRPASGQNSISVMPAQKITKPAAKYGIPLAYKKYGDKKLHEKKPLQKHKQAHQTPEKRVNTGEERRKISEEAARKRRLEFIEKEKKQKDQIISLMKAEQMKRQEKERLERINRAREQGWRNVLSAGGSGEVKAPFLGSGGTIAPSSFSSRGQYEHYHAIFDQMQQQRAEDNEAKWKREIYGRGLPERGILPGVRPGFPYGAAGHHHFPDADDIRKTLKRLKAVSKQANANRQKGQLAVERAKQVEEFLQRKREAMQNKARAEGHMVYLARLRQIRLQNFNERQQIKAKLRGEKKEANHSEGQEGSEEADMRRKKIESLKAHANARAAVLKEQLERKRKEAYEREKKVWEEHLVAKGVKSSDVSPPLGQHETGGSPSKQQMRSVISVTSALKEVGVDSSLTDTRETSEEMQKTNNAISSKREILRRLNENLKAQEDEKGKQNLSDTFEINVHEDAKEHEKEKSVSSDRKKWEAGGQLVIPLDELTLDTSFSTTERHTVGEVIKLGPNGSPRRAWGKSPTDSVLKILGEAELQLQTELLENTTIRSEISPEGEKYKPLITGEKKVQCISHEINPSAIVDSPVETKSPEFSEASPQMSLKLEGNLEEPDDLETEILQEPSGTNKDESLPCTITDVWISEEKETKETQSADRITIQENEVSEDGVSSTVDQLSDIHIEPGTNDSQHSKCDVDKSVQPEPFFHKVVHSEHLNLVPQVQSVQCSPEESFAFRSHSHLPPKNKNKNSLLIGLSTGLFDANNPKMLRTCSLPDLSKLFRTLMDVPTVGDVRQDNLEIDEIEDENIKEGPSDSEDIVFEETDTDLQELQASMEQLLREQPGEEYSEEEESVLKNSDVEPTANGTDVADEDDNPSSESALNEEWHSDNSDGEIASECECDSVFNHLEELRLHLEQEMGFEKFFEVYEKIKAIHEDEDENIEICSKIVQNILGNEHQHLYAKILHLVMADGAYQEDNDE
# [13] = target: T5, Serine/threonine-protein kinase Nek1 (Homo sapiens); settings: at 1 µM
# [14] = target: T6, Serine/threonine-protein kinase Nek2 (Homo sapiens) (UniProt P51955); settings: at 0.1 µM
# T6 sequence (whole entry): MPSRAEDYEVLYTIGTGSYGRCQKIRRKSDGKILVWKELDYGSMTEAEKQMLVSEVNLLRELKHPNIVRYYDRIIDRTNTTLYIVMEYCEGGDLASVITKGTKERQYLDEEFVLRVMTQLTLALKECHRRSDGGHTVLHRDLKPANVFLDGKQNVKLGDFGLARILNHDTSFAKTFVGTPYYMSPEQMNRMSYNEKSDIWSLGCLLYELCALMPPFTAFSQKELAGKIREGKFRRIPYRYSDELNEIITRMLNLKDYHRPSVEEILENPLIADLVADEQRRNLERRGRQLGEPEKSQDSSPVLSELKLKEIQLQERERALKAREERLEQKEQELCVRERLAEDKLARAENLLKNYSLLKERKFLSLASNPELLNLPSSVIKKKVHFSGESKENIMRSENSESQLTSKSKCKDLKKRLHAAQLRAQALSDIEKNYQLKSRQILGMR
# [15] = target: T6, Serine/threonine-protein kinase Nek2 (Homo sapiens); settings: at 1 µM
# [16] = target: Serine/threonine-protein kinase Nek6 (Homo sapiens) (UniProt Q9HC98); settings: at 0.1 µM
# Sequence of Serine/threonine-protein kinase Nek6 (Homo sapiens) (Q9HC98 whole entry): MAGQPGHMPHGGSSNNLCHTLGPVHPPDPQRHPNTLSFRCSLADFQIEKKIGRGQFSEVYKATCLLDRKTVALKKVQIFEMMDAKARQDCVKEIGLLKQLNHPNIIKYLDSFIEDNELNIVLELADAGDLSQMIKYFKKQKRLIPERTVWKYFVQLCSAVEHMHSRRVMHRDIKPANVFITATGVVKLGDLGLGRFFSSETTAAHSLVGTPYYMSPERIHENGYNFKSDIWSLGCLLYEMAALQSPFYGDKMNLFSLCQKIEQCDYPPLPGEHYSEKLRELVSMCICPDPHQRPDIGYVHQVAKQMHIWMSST
# [17] = target: Serine/threonine-protein kinase Nek6 (Homo sapiens) (UniProt Q9HC98); settings: at 1 µM
# [18] = target: Serine/threonine-protein kinase Nek7 (Homo sapiens) (UniProt Q8TDX7); settings: at 0.1 µM
# Sequence of Serine/threonine-protein kinase Nek7 (Homo sapiens) (Q8TDX7 whole entry, looked up): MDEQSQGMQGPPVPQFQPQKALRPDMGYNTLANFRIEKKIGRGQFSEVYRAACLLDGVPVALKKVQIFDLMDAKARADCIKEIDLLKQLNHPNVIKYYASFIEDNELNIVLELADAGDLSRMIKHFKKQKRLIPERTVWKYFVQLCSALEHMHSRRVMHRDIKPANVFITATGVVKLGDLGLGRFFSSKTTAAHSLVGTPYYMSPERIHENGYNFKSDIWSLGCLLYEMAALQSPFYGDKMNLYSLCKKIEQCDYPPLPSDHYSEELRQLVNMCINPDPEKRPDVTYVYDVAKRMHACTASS
# [19] = target: Serine/threonine-protein kinase Nek7 (Homo sapiens) (UniProt Q8TDX7); settings: at 1 µM
# [20] = target: T7, Serine/threonine-protein kinase Nek9 (Homo sapiens) (UniProt Q8TD19); settings: at 0.1 µM;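 note: reported value is the mean percent inhibition of NEK9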
# T7 sequence (whole entry): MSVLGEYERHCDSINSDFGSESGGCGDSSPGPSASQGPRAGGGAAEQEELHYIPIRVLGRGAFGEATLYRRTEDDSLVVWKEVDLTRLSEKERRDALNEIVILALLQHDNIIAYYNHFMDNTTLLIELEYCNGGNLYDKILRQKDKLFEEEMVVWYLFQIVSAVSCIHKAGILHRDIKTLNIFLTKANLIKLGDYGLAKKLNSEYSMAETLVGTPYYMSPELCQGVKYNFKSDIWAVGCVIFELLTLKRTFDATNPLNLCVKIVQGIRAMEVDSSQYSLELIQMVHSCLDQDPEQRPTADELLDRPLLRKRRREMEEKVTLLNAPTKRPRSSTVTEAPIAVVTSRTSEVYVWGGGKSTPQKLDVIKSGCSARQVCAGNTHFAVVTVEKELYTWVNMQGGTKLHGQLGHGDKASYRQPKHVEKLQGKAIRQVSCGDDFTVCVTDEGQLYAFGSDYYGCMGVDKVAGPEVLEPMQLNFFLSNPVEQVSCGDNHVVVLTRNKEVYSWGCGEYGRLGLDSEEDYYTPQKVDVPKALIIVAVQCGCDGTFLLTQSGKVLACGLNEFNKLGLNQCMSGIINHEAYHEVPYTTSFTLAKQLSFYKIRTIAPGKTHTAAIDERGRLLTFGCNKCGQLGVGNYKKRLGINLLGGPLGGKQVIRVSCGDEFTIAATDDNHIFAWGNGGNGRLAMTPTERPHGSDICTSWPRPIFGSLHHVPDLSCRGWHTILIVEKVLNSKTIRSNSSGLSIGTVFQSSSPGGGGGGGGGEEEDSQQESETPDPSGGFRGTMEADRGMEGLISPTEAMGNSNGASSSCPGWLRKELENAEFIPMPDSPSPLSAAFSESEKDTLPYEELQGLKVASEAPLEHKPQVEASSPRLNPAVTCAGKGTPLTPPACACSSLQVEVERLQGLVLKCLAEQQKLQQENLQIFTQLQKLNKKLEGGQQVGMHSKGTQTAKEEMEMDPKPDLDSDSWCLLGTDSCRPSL
# Sequence of Sphingosine kinase 1 (Homo sapiens) (Q9NYA1 whole entry): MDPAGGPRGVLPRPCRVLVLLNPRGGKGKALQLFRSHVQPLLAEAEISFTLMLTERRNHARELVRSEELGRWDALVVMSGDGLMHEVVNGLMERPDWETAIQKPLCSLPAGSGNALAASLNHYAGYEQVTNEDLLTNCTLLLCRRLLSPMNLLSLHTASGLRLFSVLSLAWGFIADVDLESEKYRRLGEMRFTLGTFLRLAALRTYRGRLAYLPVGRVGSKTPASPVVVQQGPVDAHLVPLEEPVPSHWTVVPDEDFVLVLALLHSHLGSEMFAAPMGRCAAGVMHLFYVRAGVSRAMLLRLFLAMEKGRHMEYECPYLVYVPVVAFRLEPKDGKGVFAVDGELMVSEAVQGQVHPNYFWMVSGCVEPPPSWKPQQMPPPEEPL
smiles,measurement,setting,value
CCOc1nccc2c1nc(-c1nonc1N)n2CC,inhibition,[1],7.65%
same,inhibition,[2],-0.3%
same,inhibition,[3],0.06%
same,inhibition,[4],5.33%
same,inhibition,[5],14.6%
same,inhibition,[6],2.3%
same,inhibition,[7],3.59%
same,inhibition,[8],0.86%
same,inhibition,[9],5.41%
same,inhibition,[10],7.17%
same,inhibition,[11],6.4%
same,inhibition,[12],5.3%
same,inhibition,[13],8.93%
same,inhibition,[14],3.98%
same,inhibition,[15],7.87%
same,inhibition,[16],5.75%
same,inhibition,[17],5.08%
same,inhibition,[18],2.9%
same,inhibition,[19],3.26%
same,inhibition,[20],6.44%
